Measurements reported in PubChem BioAssay (NCI).
About 83,000 compounds went through this panel and 20% of them were active in at least one assay; those are over-represented in the sample as a whole.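 Negative percent growth values reflect cell death: -40 means 40% of the cells present at the start died, and -100 means all died.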 Values without a mark were called inactive. The source made the active and inactive calls. Rule for the calls: active = growth percent below 10; inactive = the rest.

Tested on: MDA-MB-468 breast
Test: NCI-60 one-dose screen, 48 h (100 = growth as untreated, 0 = no growth, -100 = all killed)
Details: 10 µM unless noted

| SMILES | growth |
| --- | --- |
| CNc1ccccc1C(=O)N/N=C/C=C/c1ccccc1 | 19.8% |
| Nc1nc(-c2cccc([N+](=O)[O-])c2)c(N=Nc2ccc([N+](=O)[O-])cc2Cl)s1 | -10.7% (active) |
| CCc1nc2cc(F)c(/C=C/C(=O)NO)cc2c(=O)n1CCc1ccccc1 | 4.28% (active) |
| C[n+]1c(/C=C/c2c(O)ccc3ccccc23)ccc2ccccc21 | -16.1% (active) |
| CN(C)/C=C1\SC(=Nc2ccc(Cl)cc2)NC1=O | 110% |
| Cn1cc(-c2csc(-c3cn(C(=O)OC(C)(C)C)c4ccc(Br)cc34)n2)c2cccnc21 | 104% |
| COc1cccc(NC(=O)c2sc3nc4c(cc3c2N)C(O)CCC4)c1 (stereo not drawn) | 48.6% |
| COC(=O)c1ccc(NC(=O)c2ccc(-c3cccc([N+](=O)[O-])c3)o2)cc1 | 96.5% |
| Cc1nc2sc(C(=O)Nc3cccc(Br)c3)c(N)c2cc1C(=O)c1ccc(C(F)(F)F)cc1 | 90.6% |
| Cc1cn(-c2cc(NC(=O)c3cncc(C#Cc4cnc5ccc(OCCCS(C)(=O)=O)nn45)c3)cc(C(F)(F)F)c2)cn1 | -22.5% (active) |
| NCCOc1ncccc1/C=C1\c2ccccc2-c2ccc(F)cc21 | -24.1% (active) |
| CC(C)N1CC(=O)N2CSCC2C1=O (stereo not drawn) | 92.6% |
| O=c1[nH]c(O)c(/C=C2/C=Nc3ccccc32)[nH]1 | 66.1% |
| CC/C(=C(/c1ccc(Cl)cc1)c1ccc(OCCCN(C)C)cc1)c1ccc(OC)cc1 | 51.7% |
| CCCCc1ccc(NS(=O)(=O)c2cc3c4c(c2)CCN4C(=O)CC3)cc1 | -25.9% (active) |
| CC1(C)COB(OCC(C)(C)COB2OCC(C)(C)CO2)OC1 | 114% |
| COc1cc(NC(N)=NCCC(C)(C)Oc2ccc(C(F)(F)F)cc2)ncc1C#N | -84.4% (active) |
| O=C(CSc1nc2ccccc2c(=O)n1-c1ccccc1)Nc1cccc(C(=O)/C=C/c2ccccc2Cl)c1 | 113% |
| CC1(C)S[C@@H]2[C@H](NC(=O)[C@H](C(=O)O)c3cccs3)C(=O)N2[C@H]1C(=O)O | 102% |
| CCOC(=O)Cc1cc(Br)c(OCc2ccccc2)c(Br)c1 | 110% |
| O=C1/C=C/[C@@H](O)[C@@H]2C[C@@H](O)C[C@H]2/C=C/CCC[C@@H](O)CCO1 | -17% (active) |
| Nc1ccc2c3c(cccc13)-c1ccccc1-2 | 88.6% |
| COc1ccc2[nH]c(C(=O)N3CCN(C(=O)OCc4ccc5c(Br)cc(Br)c(O)c5n4)CC3)cc2c1 | -80.5% (active) |
| COc1ccc(-c2cc(-c3cccs3)n(N=O)c(=O)c2C#N)cc1 | 99.5% |
| COc1cc2c3c(n([C@H]4CCOC4)c(=O)c2cc1OC)-c1cc2c(cc1C3=O)OCO2 | 31.3% |
| CN(C)CCOc1nc2c3ccncc3cc(-c3cccc(Cl)c3)c2c2cnccc12 | 38.3% |
| CCn1cc(CNc2ccc(C(=O)Nc3cc4cc(OC)c(OC)cc4c(C)n3)cc2)c(C)n1 | 23.2% |
| CN=S(=O)(NC(=O)c1ccc(Cl)cc1Cl)c1ccc(Br)s1 (stereo not drawn) | 88.3% |
